Screens (PubChem)
An excerpt weighted towards active compounds, which were near 2.4% of everything screened.
Nrf2 activator = qHTS of Nrf2 Activators. actives 0.31% (n = 410,000). AID 624171, 2012. Potency, µM (top dose mostly 46.1 µM), without a hit: top-dose activation, hits mostly activators. AREc32 ARE-luciferase reporter (MCF7-derived line), luminescence, 24 h; note: % of control where 0% means no effect; nearly all actives have a fitted effect of over 65% in size
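Steps: seed AREc32_Fluc cells (1000/well, 5% FBS OPTI-MEM); incubate overnight at 37 deg C; add 23 nL compound; incubate 24 hr; add Steady-Glo; hold 30 min RT; read luminescence.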
Epigenetic reg = Quantitative High-Throughput Screen for Regulators of Epigenetic Control | murine LDR cells, GFP reporter derepression, 30 h | Potency, µM (series often up to 53.9 µM), for the others: top-dose GFP activation, most hits filed as activators | actives 0.2% (n = 280,000); note: % of control where 0% means no effect; nearly all actives have a fitted effect of over 60% in size
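In this reporter-derepression format, murine cells bearing a silenced integrated CMV-GFP locus incubate with test compound (30 h, 37 C), then are washed and imaged; fluorescent objects of 20–120 um count as induced cells.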
Nrf2 inh = Nrf2 qHTS screen for inhibitors. actives 2.1% (n = 360,000). AID 504444, 2011. Potency, µM (doses to about 46 µM), for the others: at the top dose activity change, negative = inhibition, actives largely listed as inhibitors. A549 ARE-Fluc reporter, luciferase luminescence, 18-24 h; note: % is set by controls: 0 for no effect and ±100 for the full control effect; nearly all actives have a fitted effect of over 60% in size
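Reporter: ARE-Fluc in A549. Exposure: 18-24 h, 37 °C, 5% CO2, 5% FBS OPTI-MEM. Readouts: fluorescent cytotoxicity (CellTiter-Fluor), then luminescent Nrf2 signal after BugLite.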
PINK1 modulator = A Quantitative High throughput Screen to Identify Chemical Modulators of PINK1 Expression | PINK1 immunofluorescence, high-content cytometry, 24 h | AID 624263, 2012 | actives 0.2% (n = 410,000) | Potency, µM (titrated, usually from 76.6 µM), without a hit: top-dose activation (PINK1 increase), most hits filed as activators; active = well fitted activation curve with a large enough effect; inconclusive = small, poorly fitted or top-dose-only effect; cell line not stated here; note: % of control where 0% means no effect; nearly all actives have a fitted effect of over 65% in size
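Readout is PINK1 immunofluorescence, quantified alongside mitochondrial, cell and nuclear markers by laser-scanning microplate cytometry. Cells from a stable line were exposed to compound titrations (5 concentrations) for 24 hours, with CCCP controls.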
A549 viability = Nrf2 qHTS screen for inhibitors: counterscreen for cytotoxicity; Potency, µM (titrated, usually from 46 µM), for inactives: at the highest dose activity change, negative = cytotoxicity, usual class: inhibitors; actives 0.16% (n = 390,000); A549 ARE-Fluc cells, CellTiter-Fluor viability, 18-24 h; note: % is set by controls: 0 for no effect and ±100 for the full control effect
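A549 ARE_Fluc cells in 5% FBS OPTI-MEM were exposed to compounds in concentration-response for 18-24 h at 37 deg C. Viability was read by CellTiter-Fluor fluorescence (Ex 405/Em 525) after 30 min, before the luciferase read.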
* marks the source's active call; other numbers are inactive results; ? = inconclusive; · = no result shown; [ ] = another dose, or the depositor's remark. Unless noted, calls come from the whole dose curve; as a rule, active = well fitted curve in the direction sought with a large enough effect; inconclusive = small, poorly fitted or top-dose-only effect, or another doubt; inactive = no such curve, though single readings can be large; an effect the other way counts as inactive or inconclusive. Potency is the fitted concentration of half-maximal effect.

SMILES | Nrf2 activator | Epigenetic reg | Nrf2 inh | PINK1 modulator | A549 viability
Cc1c(CN2CCOc3ccc(C(C)(O)COc4ccccc4)cc3C2)cnn1C (stereo unspecified) | · | · | · | 0% | ·
Cc1ccc(S(=O)(=O)N2CCN(CCOc3cccc(C)c3)CC2)cc1 | 0% | · | 21µM* | 0% | -7%
O=C(CCNS(=O)(=O)c1ccc(Br)cc1)NC1CCCCC1 | -1% | -1% | -8% | -1% | -2%
Oc1ccc(/C=N/Nc2nc(-c3ccc(Cl)cc3)cc(C(F)(F)F)n2)cc1 | -3% | -3% | 16µM* | -2% | ?
Cc1nc(N2CCCCC2)c2c(C)c(C(=O)Nc3cccc(C(F)(F)F)c3)sc2n1 | -1% | 0% | 23µM* | 21% | -12%
COc1ccc(Br)cc1/C(C)=N/NC1=NCCN1 | 5% | 1% | 12µM* | 2% | 1%
CCOC(=O)c1cc(C)n(Cc2cccc(OC)c2OC)c1C | 0% | -4% | 23µM* | 1% | -23%
COc1ccc2c(c1)OC(C)CN(CC(=O)NCc1cn[nH]c1-c1ccc(F)cc1)C2 (stereo unspecified) | · | · | · | 0% | ·
O=C(Nc1cc(Cl)ccc1-n1cncn1)c1ccc([N+](=O)[O-])s1 | 0% | · | ? | 5µM* | -21%
CN(Cc1ccccc1)C(=O)c1cccc(NC(=O)Cc2cccc([N+](=O)[O-])c2)c1 | 0% | · | 16µM* | 0% | -3%
CN(N=Cc1ccccc1O)c1ccc2ccccc2n1 | 4.5µM* | · | · | 5% | ·
COc1ccc(OC)c(/C=C/C(=O)Nc2cccc(S(=O)(=O)N3CCCC3)c2)c1 | -1% | 0% | 13µM* | -1% | 16%
Fc1ccccc1-c1ccc(/C=N/Nc2nc3ccccc3[nH]2)o1 | 11µM* | ? | ? | 22% | 4%
COc1ccc(-c2nc3cnc(Nc4cccc(OC)c4)nc3n(CCC#N)c2=O)cc1 | · | · | · | 45µM* | ·
COc1ccccc1C(=O)Nc1nnc(-c2ccc(F)cc2)s1 | 5% | · | ? | 1% | 2%
CCOC(=O)C1CCN(S(=O)(=O)c2ccc(C(C)=O)cc2)CC1 | 0% | -1% | -12% | 11µM* | -1%[1.84 µM]
[O-]/C(=C(\C(=S)Nc1ccc(SC(F)F)cc1)[n+]1ccccc1)c1cc(Cl)ccc1Cl | 0% | 4% | 21µM* | 6% | ?
Cc1nc2ccccc2nc1CN1CCOc2ccc(C(C)(O)COc3ccccc3)cc2C1 (stereo unspecified) | · | · | · | 2% | ·
COc1ccc(CCc2nnc(CCC(=O)N(C)Cc3ccnc4ccccc34)o2)cc1 | 4% | 0% | 21µM* | 5% | ?
Oc1ccc(/C=C/c2ccccc2)c2cccnc12 | · | · | ? | · | -5%
COc1ccc(C(=O)Nc2nnc(SCc3cc(=O)n4cccc(C)c4n3)s2)cc1 | 3% | 3% | · | -1% | 0%
NC(=O)C1CCN(C(=O)COc2ccc(S(=O)(=O)NC3CCCC3)cc2)CC1 | 0% | · | 2% | -2% | 0%
COc1ccc(Nc2nnc(SCC(=O)/C=C3/N(C)c4ccccc4C3(C)C)s2)cc1 | 6% | 0% | 23µM* | -1% | ?
Cn1c(=O)c2c(nc(SCC(=O)N3c4ccccc4CCc4ccccc43)n2C)n(C)c1=O | -1% | 0% | ? | 10µM* | 6%[1.84 µM]
COc1cc(CN2CCCC(c3nc(-c4ccncc4)ncc3-c3ccccc3)C2)ccc1O (stereo unspecified) | · | · | · | 0% | ·
COc1ccc(C(=O)c2cc([N+](=O)[O-])ccc2N2CCCC2)cc1 | 0% | 0% | ? | 0% | ?
Cc1c(C(=O)N(C)Cc2cscn2)sc2ncnc(NC[C@H]3CCc4ccccc4O3)c12 | · | · | · | 0% | ·
